# Publication PMC7862700, “An all-to-all approach to the identification of sequence-specific readers for epigenetic DNA modifications on cytosine”
# Legend:
# Assay in all cases: DAPPL (digital affinity profiling via proximity ligation, sequencing); 10 mM Tris-HCl pH 7.5, 50 mM NaCl, 1 mM DTT, 4% glycerol, room temperature, 30 min; GST-TFs on glutathione beads, 16-mer random dsDNA library, 0.1% formaldehyde crosslink after washing; high values mean tight binding
# FLI1 = target: T1, FLI1 (Homo sapiens, UniProt Q01543 1-452); conditions: protein: recombinant; tags: N-terminal GST; dsDNA, one strand shown
# T1 sequence: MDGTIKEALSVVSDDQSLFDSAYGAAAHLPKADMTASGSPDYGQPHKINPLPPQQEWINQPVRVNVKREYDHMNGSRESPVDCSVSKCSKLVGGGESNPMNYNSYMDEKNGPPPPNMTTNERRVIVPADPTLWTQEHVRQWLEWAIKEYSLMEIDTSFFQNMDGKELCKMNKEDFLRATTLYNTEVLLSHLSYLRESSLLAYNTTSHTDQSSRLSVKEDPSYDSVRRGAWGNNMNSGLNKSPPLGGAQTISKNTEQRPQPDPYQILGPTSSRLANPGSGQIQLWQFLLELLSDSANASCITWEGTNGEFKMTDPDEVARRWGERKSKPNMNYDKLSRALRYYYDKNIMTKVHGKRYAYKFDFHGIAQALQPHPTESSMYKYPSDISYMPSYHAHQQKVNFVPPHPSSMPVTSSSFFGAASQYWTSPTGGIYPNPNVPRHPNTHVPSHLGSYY
# In short: (§1)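 Sequencing on an Illumina NextSeq500 followed washing, crosslinking with 0.1% formaldehyde, proximity ligation (BsaI/T4 ligase, 1 h, 37 °C) and PCR amplification of pools that had been incubated for 30 min at room temperature with 200 nmole of a random double-stranded 16-mer DNA library in Tris/NaCl/DTT/glycerol buffer. Each pool held DNA-barcoded human transcription factors, expressed in yeast as GST fusions and captured on glutathione beads, plus a tag-only sample. Binding signal is a hexamer's read frequency for a factor divided by its frequency in the tag-only sample.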
# ELK1 = target: T2, ELK1 (Homo sapiens, UniProt P19419 1-428); conditions: protein: recombinant; tags: N-terminal GST; dsDNA, one strand shown
# T2 sequence: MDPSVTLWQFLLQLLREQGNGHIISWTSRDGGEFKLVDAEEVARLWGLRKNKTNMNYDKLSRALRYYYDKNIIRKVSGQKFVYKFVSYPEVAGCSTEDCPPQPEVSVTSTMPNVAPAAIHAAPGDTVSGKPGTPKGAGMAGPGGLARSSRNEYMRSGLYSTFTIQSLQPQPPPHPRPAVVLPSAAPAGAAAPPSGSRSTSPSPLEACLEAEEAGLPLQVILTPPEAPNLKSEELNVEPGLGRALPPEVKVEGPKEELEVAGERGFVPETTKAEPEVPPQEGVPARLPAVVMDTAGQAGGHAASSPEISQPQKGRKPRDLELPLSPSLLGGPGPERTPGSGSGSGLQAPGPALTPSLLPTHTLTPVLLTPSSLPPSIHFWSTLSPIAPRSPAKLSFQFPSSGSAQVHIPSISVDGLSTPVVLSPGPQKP
# In short: as §1
# GABPA = target: T3, GABPA (Homo sapiens, UniProt Q06546 1-454); conditions: protein: recombinant; tags: N-terminal GST; dsDNA, one strand shown
# T3 sequence: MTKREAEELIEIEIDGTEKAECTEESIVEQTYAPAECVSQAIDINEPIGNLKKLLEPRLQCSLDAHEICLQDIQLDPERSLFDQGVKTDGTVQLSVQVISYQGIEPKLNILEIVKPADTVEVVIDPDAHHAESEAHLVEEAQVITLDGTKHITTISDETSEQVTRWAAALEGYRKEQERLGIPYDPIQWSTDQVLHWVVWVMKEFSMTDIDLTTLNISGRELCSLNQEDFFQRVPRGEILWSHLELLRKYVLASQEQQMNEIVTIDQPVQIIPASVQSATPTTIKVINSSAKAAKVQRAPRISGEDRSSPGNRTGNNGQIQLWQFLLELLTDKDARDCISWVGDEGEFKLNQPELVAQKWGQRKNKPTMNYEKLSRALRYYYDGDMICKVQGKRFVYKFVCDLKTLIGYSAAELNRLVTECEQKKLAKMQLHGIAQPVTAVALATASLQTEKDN
# In short: as §1
# ERG = target: T4, ERG (Homo sapiens, UniProt P11308 1-479); conditions: protein: recombinant; tags: N-terminal GST; dsDNA, one strand shown
# T4 sequence: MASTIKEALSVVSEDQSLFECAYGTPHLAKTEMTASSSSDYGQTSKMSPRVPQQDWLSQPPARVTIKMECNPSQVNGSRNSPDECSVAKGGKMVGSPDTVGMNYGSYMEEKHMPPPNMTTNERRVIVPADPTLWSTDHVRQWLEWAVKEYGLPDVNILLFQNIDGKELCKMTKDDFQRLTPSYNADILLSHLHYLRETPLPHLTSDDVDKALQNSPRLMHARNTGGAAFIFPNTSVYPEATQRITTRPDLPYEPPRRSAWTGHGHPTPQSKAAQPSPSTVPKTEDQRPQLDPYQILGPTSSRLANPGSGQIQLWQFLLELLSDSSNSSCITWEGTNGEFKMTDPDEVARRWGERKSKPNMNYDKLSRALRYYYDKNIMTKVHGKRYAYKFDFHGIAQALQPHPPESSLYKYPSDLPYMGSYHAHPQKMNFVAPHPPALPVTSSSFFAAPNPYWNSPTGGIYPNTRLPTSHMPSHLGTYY
# In short: as §1
# ELF1 = ELF1 (Homo sapiens, UniProt P32519 1-619); conditions: protein: recombinant; tags: N-terminal GST; dsDNA, one strand shown
# Chain of ELF1 (P32519 whole entry): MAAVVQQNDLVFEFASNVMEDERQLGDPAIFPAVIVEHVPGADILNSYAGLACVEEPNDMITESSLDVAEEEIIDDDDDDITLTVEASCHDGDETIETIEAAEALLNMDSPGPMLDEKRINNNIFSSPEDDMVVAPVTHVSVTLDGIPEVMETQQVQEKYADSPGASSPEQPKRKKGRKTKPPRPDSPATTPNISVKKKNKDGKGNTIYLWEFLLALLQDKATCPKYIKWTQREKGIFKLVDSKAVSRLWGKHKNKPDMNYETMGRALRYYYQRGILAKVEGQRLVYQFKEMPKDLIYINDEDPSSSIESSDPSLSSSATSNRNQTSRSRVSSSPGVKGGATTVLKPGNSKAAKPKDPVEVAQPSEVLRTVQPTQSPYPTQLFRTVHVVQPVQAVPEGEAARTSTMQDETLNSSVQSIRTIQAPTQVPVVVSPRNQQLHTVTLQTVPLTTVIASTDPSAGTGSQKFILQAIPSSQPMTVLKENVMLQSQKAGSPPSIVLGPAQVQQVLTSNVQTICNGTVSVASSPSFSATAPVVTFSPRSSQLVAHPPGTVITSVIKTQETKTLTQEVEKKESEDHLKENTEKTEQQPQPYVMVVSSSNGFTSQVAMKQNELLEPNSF
# In short: as §1
# EHF = target: T5, EHF (Homo sapiens, UniProt Q9NZC4 1-300); conditions: protein: recombinant; tags: N-terminal GST; dsDNA, one strand shown
# T5 sequence: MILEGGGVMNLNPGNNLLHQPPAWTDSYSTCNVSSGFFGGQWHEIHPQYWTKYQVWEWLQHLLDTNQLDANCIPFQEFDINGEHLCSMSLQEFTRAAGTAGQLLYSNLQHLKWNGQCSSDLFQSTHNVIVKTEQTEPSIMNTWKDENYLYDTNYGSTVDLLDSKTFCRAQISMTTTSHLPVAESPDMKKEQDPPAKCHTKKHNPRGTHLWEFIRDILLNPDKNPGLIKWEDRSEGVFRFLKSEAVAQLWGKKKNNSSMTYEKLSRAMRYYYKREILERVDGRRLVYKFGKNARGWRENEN
# In short: as §1
# SPI1 = SPI1 (Homo sapiens, UniProt P17947 1-270); conditions: protein: recombinant; tags: N-terminal GST; dsDNA, one strand shown
# In short: as §1
# SPIB = SPIB (Homo sapiens, UniProt Q01892 1-262); conditions: protein: recombinant; tags: N-terminal GST; dsDNA, one strand shown
# Chain of SPIB (Q01892 whole entry): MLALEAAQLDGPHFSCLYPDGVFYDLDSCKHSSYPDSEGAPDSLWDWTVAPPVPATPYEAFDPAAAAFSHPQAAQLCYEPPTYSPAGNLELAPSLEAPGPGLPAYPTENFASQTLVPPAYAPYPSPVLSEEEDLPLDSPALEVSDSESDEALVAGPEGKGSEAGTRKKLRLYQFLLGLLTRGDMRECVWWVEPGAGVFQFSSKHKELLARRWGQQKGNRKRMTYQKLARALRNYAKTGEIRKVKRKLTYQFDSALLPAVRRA
# In short: as §1
# ELK3 = target: T6, ELK3 (Homo sapiens, UniProt P41970 1-407); conditions: protein: recombinant; tags: N-terminal GST; dsDNA, one strand shown
# T6 sequence: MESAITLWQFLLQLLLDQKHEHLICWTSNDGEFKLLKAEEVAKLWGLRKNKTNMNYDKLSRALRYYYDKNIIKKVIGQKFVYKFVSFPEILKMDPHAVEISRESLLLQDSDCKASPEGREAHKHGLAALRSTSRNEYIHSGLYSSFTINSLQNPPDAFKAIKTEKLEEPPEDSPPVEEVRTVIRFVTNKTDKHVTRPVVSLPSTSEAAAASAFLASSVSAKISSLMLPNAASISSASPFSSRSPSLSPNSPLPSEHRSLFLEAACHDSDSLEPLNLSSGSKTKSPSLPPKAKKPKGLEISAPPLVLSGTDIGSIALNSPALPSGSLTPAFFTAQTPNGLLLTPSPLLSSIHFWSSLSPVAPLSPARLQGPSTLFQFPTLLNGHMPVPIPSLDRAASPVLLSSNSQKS
# In short: as §1
# FEV = target: T7, FEV (Homo sapiens, UniProt Q99581 1-238); conditions: protein: recombinant; tags: N-terminal GST; dsDNA, one strand shown
# T7 sequence: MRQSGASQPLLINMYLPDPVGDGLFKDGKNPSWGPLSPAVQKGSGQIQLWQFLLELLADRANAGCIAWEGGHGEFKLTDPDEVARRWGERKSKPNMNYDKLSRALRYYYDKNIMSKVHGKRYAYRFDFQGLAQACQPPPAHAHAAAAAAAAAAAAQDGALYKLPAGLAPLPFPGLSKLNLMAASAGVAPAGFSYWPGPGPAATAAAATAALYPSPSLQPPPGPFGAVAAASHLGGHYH
# In short: as §1
# ETV5 = ETV5 (Homo sapiens, UniProt P41161 1-510); conditions: protein: recombinant; tags: N-terminal GST; dsDNA, one strand shown
# Chain of ETV5 (P41161 whole entry): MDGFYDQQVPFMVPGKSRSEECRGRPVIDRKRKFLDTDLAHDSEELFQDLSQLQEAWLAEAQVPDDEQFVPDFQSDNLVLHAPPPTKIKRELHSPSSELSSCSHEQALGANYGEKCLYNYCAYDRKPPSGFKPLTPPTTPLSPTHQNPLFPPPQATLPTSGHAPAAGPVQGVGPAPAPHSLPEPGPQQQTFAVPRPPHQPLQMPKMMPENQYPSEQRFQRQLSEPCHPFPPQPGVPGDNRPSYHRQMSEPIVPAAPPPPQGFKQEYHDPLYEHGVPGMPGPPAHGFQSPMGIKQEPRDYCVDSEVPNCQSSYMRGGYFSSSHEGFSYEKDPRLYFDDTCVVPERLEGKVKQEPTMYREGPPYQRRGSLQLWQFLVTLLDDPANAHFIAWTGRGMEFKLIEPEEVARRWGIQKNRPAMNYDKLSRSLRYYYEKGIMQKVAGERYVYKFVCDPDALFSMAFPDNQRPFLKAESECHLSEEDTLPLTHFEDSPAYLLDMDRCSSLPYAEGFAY
# In short: as §1
# HSF1 = HSF1 (Homo sapiens, UniProt Q00613 1-529); conditions: protein: recombinant; tags: N-terminal GST; chain copies: 3; dsDNA, one strand shown
# Chain of HSF1 (Q00613 whole entry): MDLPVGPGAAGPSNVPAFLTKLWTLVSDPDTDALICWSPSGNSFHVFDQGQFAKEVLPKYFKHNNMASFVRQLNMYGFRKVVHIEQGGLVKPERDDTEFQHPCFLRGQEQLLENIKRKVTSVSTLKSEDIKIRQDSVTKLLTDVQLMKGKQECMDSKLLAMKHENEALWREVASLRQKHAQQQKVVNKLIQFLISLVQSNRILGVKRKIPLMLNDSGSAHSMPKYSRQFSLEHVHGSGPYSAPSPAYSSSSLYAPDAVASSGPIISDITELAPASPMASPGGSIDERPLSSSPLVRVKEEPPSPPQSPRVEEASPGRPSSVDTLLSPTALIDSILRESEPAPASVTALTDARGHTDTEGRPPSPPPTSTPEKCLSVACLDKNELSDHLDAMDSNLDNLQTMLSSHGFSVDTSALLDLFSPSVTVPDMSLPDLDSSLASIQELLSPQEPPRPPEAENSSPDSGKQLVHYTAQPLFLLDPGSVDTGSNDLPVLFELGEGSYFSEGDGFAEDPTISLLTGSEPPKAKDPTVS
# In short: as §1
# SPIC = target: T8, SPIC (Homo sapiens, UniProt Q8N5J4 1-248); conditions: protein: recombinant; tags: N-terminal GST; dsDNA, one strand shown
# T8 sequence: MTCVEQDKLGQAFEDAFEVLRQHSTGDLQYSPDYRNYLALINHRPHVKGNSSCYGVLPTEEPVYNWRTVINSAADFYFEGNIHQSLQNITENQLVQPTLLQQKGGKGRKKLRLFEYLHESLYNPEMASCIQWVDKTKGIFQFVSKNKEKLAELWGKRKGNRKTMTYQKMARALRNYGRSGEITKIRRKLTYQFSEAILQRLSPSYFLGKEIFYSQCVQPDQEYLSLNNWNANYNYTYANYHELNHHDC
# In short: as §1
# ELF4 = ELF4 (Homo sapiens, UniProt Q99607 1-663); conditions: protein: recombinant; tags: N-terminal GST; dsDNA, one strand shown
# Chain of ELF4 (Q99607 whole entry): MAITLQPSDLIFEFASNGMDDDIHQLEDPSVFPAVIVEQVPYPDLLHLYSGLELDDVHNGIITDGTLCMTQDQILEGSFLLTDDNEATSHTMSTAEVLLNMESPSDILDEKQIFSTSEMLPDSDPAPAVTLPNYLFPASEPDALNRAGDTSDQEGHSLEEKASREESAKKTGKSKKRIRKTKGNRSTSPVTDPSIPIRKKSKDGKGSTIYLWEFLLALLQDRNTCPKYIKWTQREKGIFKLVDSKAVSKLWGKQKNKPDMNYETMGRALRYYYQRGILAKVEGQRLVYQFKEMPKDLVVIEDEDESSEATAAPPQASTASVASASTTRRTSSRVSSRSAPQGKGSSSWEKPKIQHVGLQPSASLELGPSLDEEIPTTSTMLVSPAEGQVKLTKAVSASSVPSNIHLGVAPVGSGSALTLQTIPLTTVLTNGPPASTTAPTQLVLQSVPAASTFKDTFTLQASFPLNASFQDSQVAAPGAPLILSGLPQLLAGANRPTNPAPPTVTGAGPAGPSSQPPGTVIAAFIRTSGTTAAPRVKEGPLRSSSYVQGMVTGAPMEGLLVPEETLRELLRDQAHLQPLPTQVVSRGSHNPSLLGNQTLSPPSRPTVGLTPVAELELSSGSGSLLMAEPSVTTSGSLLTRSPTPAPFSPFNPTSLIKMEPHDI
# In short: as §1
# ELK4 = target: T9, ELK4 (Homo sapiens, UniProt P28324-2 1-405); conditions: protein: recombinant; tags: N-terminal GST; dsDNA, one strand shown
# T9 sequence: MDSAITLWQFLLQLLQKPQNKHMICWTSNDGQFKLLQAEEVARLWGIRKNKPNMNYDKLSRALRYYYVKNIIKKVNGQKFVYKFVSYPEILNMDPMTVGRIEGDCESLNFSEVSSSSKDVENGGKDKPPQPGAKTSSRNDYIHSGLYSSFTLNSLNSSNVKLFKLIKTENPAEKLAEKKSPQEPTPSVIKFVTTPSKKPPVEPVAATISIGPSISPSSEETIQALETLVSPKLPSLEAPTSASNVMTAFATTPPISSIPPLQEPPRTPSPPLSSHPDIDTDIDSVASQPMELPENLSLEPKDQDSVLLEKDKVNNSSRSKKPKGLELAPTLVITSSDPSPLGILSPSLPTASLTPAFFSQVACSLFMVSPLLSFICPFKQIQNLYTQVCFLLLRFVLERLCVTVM
# In short: as §1
# ETV2 = target: T10, ETV2 (Homo sapiens, UniProt O00321 1-342); conditions: protein: recombinant; tags: N-terminal GST; dsDNA, one strand shown
# T10 sequence: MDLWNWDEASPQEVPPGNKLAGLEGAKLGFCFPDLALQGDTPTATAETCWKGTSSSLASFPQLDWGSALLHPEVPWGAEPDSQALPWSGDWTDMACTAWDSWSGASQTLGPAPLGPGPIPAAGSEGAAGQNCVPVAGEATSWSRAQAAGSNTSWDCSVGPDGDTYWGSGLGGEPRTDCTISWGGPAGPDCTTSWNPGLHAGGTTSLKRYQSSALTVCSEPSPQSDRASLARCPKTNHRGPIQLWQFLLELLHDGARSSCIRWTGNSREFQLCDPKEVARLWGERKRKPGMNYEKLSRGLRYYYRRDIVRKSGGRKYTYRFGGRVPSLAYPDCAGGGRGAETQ
# In short: as §1
# ELF3 = target: T11, ELF3 (Homo sapiens, UniProt P78545 1-371); conditions: protein: recombinant; tags: N-terminal GST; dsDNA, one strand shown
# T11 sequence: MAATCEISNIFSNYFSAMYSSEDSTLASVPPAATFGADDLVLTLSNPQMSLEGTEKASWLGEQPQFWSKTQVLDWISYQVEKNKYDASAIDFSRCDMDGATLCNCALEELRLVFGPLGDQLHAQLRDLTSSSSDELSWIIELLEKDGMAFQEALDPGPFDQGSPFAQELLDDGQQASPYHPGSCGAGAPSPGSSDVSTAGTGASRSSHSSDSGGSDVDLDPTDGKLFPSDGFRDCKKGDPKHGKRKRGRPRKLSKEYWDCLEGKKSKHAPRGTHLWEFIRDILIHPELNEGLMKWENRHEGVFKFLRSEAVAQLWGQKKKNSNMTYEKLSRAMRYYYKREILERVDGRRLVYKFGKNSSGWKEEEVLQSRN
# In short: as §1
# CRX = CRX (Homo sapiens, UniProt O43186 1-299); conditions: protein: recombinant; tags: N-terminal GST; dsDNA, one strand shown
# Chain of CRX (O43186 whole entry): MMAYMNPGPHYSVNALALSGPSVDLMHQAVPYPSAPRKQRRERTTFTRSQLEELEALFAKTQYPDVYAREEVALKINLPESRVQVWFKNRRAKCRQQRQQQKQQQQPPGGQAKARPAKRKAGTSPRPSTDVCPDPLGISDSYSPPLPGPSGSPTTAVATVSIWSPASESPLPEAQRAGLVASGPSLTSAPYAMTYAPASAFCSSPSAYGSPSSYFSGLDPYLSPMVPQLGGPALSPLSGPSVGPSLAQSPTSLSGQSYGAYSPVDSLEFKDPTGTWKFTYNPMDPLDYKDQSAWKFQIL
# In short: as §1
# ETV1 = ETV1 (Homo sapiens, UniProt P50549 1-477); conditions: protein: recombinant; tags: N-terminal GST; dsDNA, one strand shown
# Chain of ETV1 (P50549 whole entry): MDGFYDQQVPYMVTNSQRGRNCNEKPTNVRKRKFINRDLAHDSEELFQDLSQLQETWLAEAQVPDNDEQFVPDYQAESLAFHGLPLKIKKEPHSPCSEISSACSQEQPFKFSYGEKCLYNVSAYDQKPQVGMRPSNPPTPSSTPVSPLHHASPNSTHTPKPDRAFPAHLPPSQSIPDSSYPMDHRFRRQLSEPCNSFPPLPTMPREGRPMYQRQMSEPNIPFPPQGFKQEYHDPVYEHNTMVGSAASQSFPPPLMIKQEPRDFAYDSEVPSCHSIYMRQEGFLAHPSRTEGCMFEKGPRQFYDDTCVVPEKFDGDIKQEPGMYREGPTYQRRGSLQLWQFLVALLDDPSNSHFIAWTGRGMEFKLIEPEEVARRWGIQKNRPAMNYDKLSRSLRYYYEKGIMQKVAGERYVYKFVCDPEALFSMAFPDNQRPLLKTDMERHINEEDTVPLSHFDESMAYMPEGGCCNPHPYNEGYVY
# In short: as §1
sequence,measurement,setting,value
ATAACC,binding signal,FLI1,"1.21 fold enrichment (6-mer frequency, TF over GST control)"
same,binding signal,ELK1,"1.27 fold enrichment (6-mer frequency, TF over GST control)"
same,binding signal,GABPA,"1.22 fold enrichment (6-mer frequency, TF over GST control)"
same,binding signal,ERG,"1.13 fold enrichment (6-mer frequency, TF over GST control)"
same,binding signal,ELF1,"1.23 fold enrichment (6-mer frequency, TF over GST control)"
same,binding signal,EHF,"1.15 fold enrichment (6-mer frequency, TF over GST control)"
same,binding signal,SPI1,"1.06 fold enrichment (6-mer frequency, TF over GST control)"
same,binding signal,SPIB,"1.25 fold enrichment (6-mer frequency, TF over GST control)"
same,binding signal,ELK3,"1.37 fold enrichment (6-mer frequency, TF over GST control)"
same,binding signal,FEV,"1.22 fold enrichment (6-mer frequency, TF over GST control)"
same,binding signal,ETV5,"1.21 fold enrichment (6-mer frequency, TF over GST control)"
same,binding signal,HSF1,"1.09 fold enrichment (6-mer frequency, TF over GST control)"
same,binding signal,SPIC,"1.05 fold enrichment (6-mer frequency, TF over GST control)"
same,binding signal,ELF4,"1.23 fold enrichment (6-mer frequency, TF over GST control)"
same,binding signal,ELK4,"1.18 fold enrichment (6-mer frequency, TF over GST control)"
same,binding signal,ETV2,"1.05 fold enrichment (6-mer frequency, TF over GST control)"
same,binding signal,ELF3,"1.21 fold enrichment (6-mer frequency, TF over GST control)"
same,binding signal,CRX,"1.27 fold enrichment (6-mer frequency, TF over GST control)"
same,binding signal,ETV1,"1.1 fold enrichment (6-mer frequency, TF over GST control)"
